Source: PubChem BioAssay
CYP2C19 activ: human CYP2C19 activators, primary screen, biochemical, luminescence. Cytochrome P450 2C19 (Homo sapiens), P33261. recombinant CYP2C19, luciferin-H EGE luminescence; stronger effect = higher value; 0 = fully inhibited enzyme, 1 = untreated enzyme. activation factor at 5 µM. 96,000 tested, under 10 active;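 active = activation factor of at least 2 at 5 µM in the primary screen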
CYP2C9 act: human CYP2C9 activators, primary screen, biochemical, luminescence. Cytochrome P450 2C9 (Homo sapiens), P11712. actives 1.4% (n = 96,000). AID 1024, 2008. activation factor at 5 µM. recombinant CYP2C9, luciferin-H conversion; stronger effect = higher value; factor 1 = untreated enzyme, 0 = blocked;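 active = activation factor of 2 or more for CYP2C9 at a 5 µM dose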
CYP2C19 inh: blockers of cytochrome P450 2C19 activity – biochemical, luminescence, ADME assay, primary screen; inhibition, % at 5 µM; P33261; CYP2C19 Supersomes, luciferin-H EGE luminescence, 30 min; AID 778, 2007; actives 21% (n = 96,000);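 active = CYP2C19 inhibition above a set limit at 5 µM in the primary screen, cut at about 50% in these data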
CYP2C9 inhib: blockers of cytochrome P450 2C9 activity – biochemical, luminescence, ADME assay, primary screen; P11712; CYP2C9 Supersomes, luciferin-H conversion; inhibition, % at 5 µM; actives 20% (n = 96,000); AID 777, 2007;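 active = blocking of liver enzyme CYP2C9 beyond about 50% at 5 µM, limit read from the data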
Numbers stand for hits; 0 = inactive. Compounds with a hit are over-represented: about 31% of the library has one in this group of screens.

SMILES	CYP2C19 activ	CYP2C9 act	CYP2C19 inh	CYP2C9 inhib
Cc1oc(-c2ccccc2)[n+]([O-])c1C	0	0	0	0
O=C(Nc1ccccn1)[C@@H]1CCC(=O)N1C(=O)OCc1ccccc1	0	0	0	0
O=C(c1ccccc1)N1CCN(CC(O)COCC2CC=CCC2)CC1 (stereo not drawn)	0	0	0	0
COc1ccc(C2C3=C(Nc4ncnn42)c2ccccc2CC3)cc1OC (stereo not drawn)	0	0	55.2	0
C=CCC(C#Cc1ccccc1)[N+](C)(C)CC=C (stereo not drawn)	0	0	0	0
C=CCn1nnc2sc3c(c2c1=O)CCC(C)C3 (stereo not drawn)	0	0	96.9	0
CC(=O)c1cc2c(cc1NC(=O)CSc1nc3ccccc3o1)OCO2	0	0	0	0
CCOc1ccc(C2C(C#N)=C(N)Oc3cc(C)n(CCN(C)C)c(=O)c32)cc1OCC (stereo not drawn)	0	0	0	0
COc1ccc(C(c2nnnn2C(C)(C)C)N2CCN(c3nc4ccccc4s3)CC2)cc1OC (stereo not drawn)	0	0	56	98
O=C(c1csc2c1CCCC2)N1CCCCC1	0	0	52	0
Cc1ccccc1C1C(C#N)=C2N=C(N)c3c(sc4c3CCCCC4)N2C2=C1C(=O)CCC2 (stereo not drawn)	0	0	0	0
CN1CCN(S(=O)(=O)c2ccc(Cc3ccc(S(=O)(=O)N4CCN(C)CC4)cc3)cc2)CC1	0	0	0	0
O=C(CSc1nnc(CNC(=O)c2cccs2)o1)Nc1ccc2c(c1)OCO2	0	0	0	0
Cc1ccc(S(=O)(=O)NC(CC(=O)NC2CCCC2)c2ccco2)cc1 (stereo not drawn)	0	0	58	0
O=C(O)CCCNC(=O)c1cncc(Br)c1	0	0	0	0
O=C(COC(=O)c1cncc(Br)c1)NCCC1=CCCCC1	0	0	88	72
CCOC(=O)c1cnn(-c2nc3c(C)cccc3s2)c1C(F)(F)F	0	0	0	0
N#Cc1c(C(F)(F)F)cc(-c2cccs2)nc1SCc1cccnc1	0	0	57	75
Cc1ccc(NC(=O)C2=C(O)c3ccccc3N(C)S2(=O)=O)cc1	0	0	0	73
CC1CC(C)CN(CC(C)(C)NS(=O)(=O)c2ccc(Cl)cc2)C1 (stereo not drawn)	0	0	75.6	56.4
CCOc1ccc(N(CC(=O)Nc2ccc(C)cc2)S(=O)(=O)c2c(C)noc2C)cc1	0	0	0	0
O=C(c1ccc(=O)n(Cc2ccc(Cl)c(Cl)c2)c1)N1CCOCC1	0	0	0	0
Cc1ccc(O)c(C(=O)c2cnc3c(c2)CN(C)C(=O)N3)c1	0	0	0	0
Cc1c(NC(=O)C2CCCN(S(=O)(=O)c3cnc[nH]3)C2)c(=O)n(-c2ccccc2)n1C (stereo not drawn)	0	0	0	0
CCCNS(=O)(=O)c1ccc(CCC(=O)NCc2ccco2)cc1	0	0	0	0
SMILES	CYP2C19 activ	CYP2C9 act	CYP2C19 inh	CYP2C9 inhib
CC(C)(C)NS(=O)(=O)c1ccc(CCC(=O)NCc2ccco2)cc1	0	0	0	67
Cc1cc(C(=O)NCc2ccccc2)c(=O)[nH]c1C	0	0	0	0
O=C(NCc1ccc2c(c1)OCO2)c1ccc2c(c1)OCCO2	0	0	88	78
Cc1nn(-c2ccccc2)c2[nH]c(=O)c(CNCc3ccc4c(c3)OCO4)cc12	0	0	0	0
CC(C)(C)n1nnnc1C(c1ccc(C#N)cc1)N1CCCC2(CCCCC2)C1 (stereo not drawn)	0	0	0	0
Cc1cc(Cl)ccc1NC(=S)NCc1ccccc1	0	0	77	0
COc1cc(S(=O)(=O)N2CCN(c3ccccc3F)CC2)ccc1Cl	0	0	99	90
CSc1ccc(-c2nc(CSCC(=O)NCCCN3CCOCC3)c(C)o2)cc1	0	0	55.6	0
COc1ccccc1C(=O)n1nc(-c2ccco2)nc1N	0	0	56.7	0
CCOc1ccc(C(CCc2ccccc2)NC(=O)c2ccccc2)cc1OCC (stereo not drawn)	0	0	76	68
Cc1ccc(C)c2c3c([nH]c12)-c1nonc1CC3	0	0	0	0
CCc1ccc(-c2ccc(C(=O)C(F)(F)F)[nH]2)cc1	0	0	0	0
O=S(=O)(c1ccc(Cl)s1)N1CCN(C/C=C/c2ccccc2)CC1	0	0	77.7	79.6
